From PubChem
ALDH1A1 inh – blocks purified human ALDH1A1 activity | hit rate 7.3% among 220,000 | Potency, µM (highest dose often 75.3 µM), without a hit: at the highest dose activity, negative = inhibition, most hits filed as inhibitors | Purified ALDH1A1, NADH fluorescence, propionaldehyde substrate;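 further: potency means the concentration at half of the fitted maximal effect; plate controls were no enzyme wells and a reference inhibitor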
IMPase cell inh – IMPase inhibition in cells. CHO-M1 cells, IP1 accumulation, HTRF TR-FRET ratio. inhibition (IP1 accumulation), % at 46.1 µM. 120,000 tested, under 10 active; active means well fitted curve in the direction sought with a large enough effect in the signal ratio, not every such curve was filed as active; inconclusive means small, poorly fitted or top-dose-only effect, or a change in a side signal; inactive means no such curve, though single readings can be large or run the other way; the % refers to the signal ratio;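 further: cells stimulated with carbachol in lithium chloride buffer; plate controls were DMSO basal wells for no effect and reference inhibitor wells for full effect; higher means more IMPase inhibition seen as more IP1 and lower FRET ratio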
Target sequence (P97697 whole entry, looked up): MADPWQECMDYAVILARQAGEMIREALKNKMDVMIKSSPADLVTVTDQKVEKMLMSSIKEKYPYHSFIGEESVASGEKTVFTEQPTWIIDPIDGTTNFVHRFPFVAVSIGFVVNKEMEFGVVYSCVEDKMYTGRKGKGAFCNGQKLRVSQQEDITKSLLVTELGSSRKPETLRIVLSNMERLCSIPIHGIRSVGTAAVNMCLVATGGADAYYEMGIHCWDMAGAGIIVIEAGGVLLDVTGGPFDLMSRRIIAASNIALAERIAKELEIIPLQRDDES
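Elevated IP1 in lysates lowers TR-FRET signal (665/620 ratio and 620 channel reported). Cells were CHO-M1, given carbachol (50 uM as added) plus 50mM LiCl, pH 7.4, 30 min, 37C; compounds titrated up to 46 uM; AC50 by Hill equation.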
HPGD block – inhibitors of human 15-hydroxyprostaglandin dehydrogenase (HPGD); P15428; purified HPGD, NADH fluorescence kinetic, PGE2 substrate; Potency, µM, for inactives: top-dose activity change, negative = inhibition, hits mostly inhibitors; hit rate 4.3% among 150,000; AID 894; further: potency means the concentration at half of the fitted maximal effect
Target sequence (P15428 whole entry, looked up): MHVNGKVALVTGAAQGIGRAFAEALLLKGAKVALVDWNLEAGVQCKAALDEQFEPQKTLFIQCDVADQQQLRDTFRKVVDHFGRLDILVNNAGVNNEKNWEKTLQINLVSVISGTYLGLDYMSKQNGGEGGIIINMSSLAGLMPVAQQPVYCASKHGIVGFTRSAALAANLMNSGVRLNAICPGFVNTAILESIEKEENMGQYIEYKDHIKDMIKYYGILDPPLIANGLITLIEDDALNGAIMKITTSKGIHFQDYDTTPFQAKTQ
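20 nM HPGD preincubated 15 min at room temperature with compound in 50 mM Tris-HCl pH 8, 0.01% Tween 20. Started with 1 mM NAD+ and 30 uM prostaglandin E2; NADH fluorescence (360/450 nm) read 5 times over 30-s intervals, last minus first.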
PNC assembly inh – blocks assembly of the perinucleolar compartment; PC3M PTB-GFP, PNC prevalence imaging, 16 h; stronger effect = lower value; activity change (PNC), negative = inhibition, % at 10 µM; hit rate 3.1% among 140,000; AID 2417;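 active means readout at or below -70, meaning at least 70% loss of cells showing the perinucleolar compartment, a nuclear body marking cancer cells; inconclusive means readout between -30 and a set limit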;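 further: plate controls were DMSO wells for no effect and camptothecin positive control wells for full effect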
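Compounds are pinned in duplicate onto adhered PC3M cells stably expressing GFP-tagged PTB and incubated 16 h at 37 C. Cells are then fixed, nuclei stained with Hoechst, and PNC-positive cells counted.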
IMPase Li inh – membrane-permeable IMPase blocker, potentiated with lithium; CHO-M1 cells, IP1 TR-FRET (IP-One), carbachol + lithium; Potency, µM (doses to about 59.4 µM), inactives show top-dose activity, negative = IMPase inhibition, hits mostly inhibitors; hit rate 0.35% among 210,000; AID 1457; active means well fitted inhibition curve with a large enough effect; inconclusive means small, poorly fitted or top-dose-only effect; inactive means no such curve, though single readings can be large or run the other way;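 further: IP1 builds up when IMPase is blocked and the TR-FRET signal falls; potency means the concentration at half of the fitted maximal effect; plate controls were basal vehicle for no effect and high inhibitor control for full effect; nearly all actives have a fitted effect of over 50% in size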
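Lithium-sensitised IP1 accumulation assay; M1-expressing CHO cells treated 30 min at 37C with compound. Competitive antibody detection by time-resolved FRET followed a 10 min room-temperature lysis step.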
Starred values were filed as active, the others as inactive; ? = inconclusive; · = no result shown; [ ] = another dose, or the depositor's remark. Rows were chosen to be rich in hits. Some 11% of all compounds tested hit in one or more screens of this group. Unless noted, the call rests on the fitted dose curve; in most records, active means well fitted inhibition curve with a large enough effect (not every such curve was filed as active); inconclusive means small, poorly fitted or top-dose-only effect, or another doubt; inactive means no such curve, though single readings can be large or run the other way. Unless noted, on the % scale 0 is the no-effect control and ±100 the full control effect.

SMILES	ALDH1A1 inh	IMPase cell inh	HPGD block	PNC assembly inh	IMPase Li inh
COc1ccc(CNc2ccnc(-c3ccc(N(C)C)cc3)n2)c(OC)c1	?	·	·	·	5%
O=C(O)CN(CCN(CC(=O)O)CC(=O)O)CC(=O)O.[Mn]	3%[13.5 µM]	·	-3%	·	-9%
O=C(c1ccc(Oc2ccc([N+](=O)[O-])cc2Cl)cc1)N1CCCC1	22µM*	·	·	·	13%
CCC1(c2ccccc2)NC(=O)N(Cc2cccc([N+](=O)[O-])c2)C1=O (configuration not stated)	6%	·	·	·	3%
CC1CCCN(c2nc(NCc3ccco3)nc(N)c2[N+](=O)[O-])C1 (configuration not stated)	2µM*	·	-22%	16	-3%
Cc1ccc(OCC(=O)N2CCc3ccccc32)cc1	-8%	·	-12%	11	7%
COc1cccc(-c2cc(C(=O)N3CCc4ccccc4C3)no2)c1	?	1	20µM*	?	12%
COc1ccccc1N1CCN(C(c2cc3cc(C)ccc3[nH]c2=O)c2nnnn2C2CCCC2)CC1 (configuration not stated)	14µM*	-5	-3%	?	28%[38.3 µM]
CCOc1ccc(OCC)c(NC(=O)CSc2nc3c(c(=O)n(C)c(=O)n3C)n2C(C)C)c1	8.9µM*	1	·	-17	·
CCOC(=O)C1(CCOc2ccccc2)CCN(Cc2ccc(CO)o2)CC1	-9%	·	·	·	18%
COc1ccc(Nc2oc(COc3ccc(Cl)cc3)nc2C#N)cc1	-6%	15	28µM*	0	35%[38.3 µM]
COc1ccccc1-c1ccc2ncnc(N(C)C)c2c1	-8%	·	14µM*	·	20%
CCCNS(=O)(=O)c1ccc(OCC(=O)N2CCOCC2)cc1	12%	3	-8%	-100*	-1%
Cc1ccc(S(=O)(=O)N2CCN(C(=O)N3CCOCC3)C2c2ccc(N(C)C)cc2)cc1 (configuration not stated)	0.63µM*	-3	-16%	?	12%
O=C(c1cc(C(F)(F)F)cc(C(F)(F)F)c1)N1CCC2(CC1)CN(c1ncccn1)C2	-6%	·	-17%	·	-1%
CSC1=N/C(=C\c2ccccc2Cl)C(=O)N1N(C)C	18µM*	·	·	·	·
COc1ccccc1CNC(=O)C1CC(=O)N(C2CCCC2)C1 (configuration not stated)	1%	0	-16%	-19	-9%[38.3 µM]
CCOc1ccc2[nH]c(=O)c(CN(CCCN3CCOCC3)Cc3nnnn3Cc3ccc(OC)cc3)cc2c1	?	·	·	·	12%
Cc1ccc(C(NC(=O)N2CCCC2)C(Cl)Cl)cc1F (configuration not stated)	11µM*	·	·	·	3%
COc1cccc2[nH]c(-c3ccccn3)nc12	?	·	?	·	-3%
CCOC(=O)c1[nH]c(C)c(C(=O)OCC)c1C	-2%	12	?	-19	15%[38.3 µM]
CC(C)c1ccc(S(=O)(=O)N2CCN(C(C)C(=O)Nc3ccccc3-c3ccccc3)CC2)cc1 (configuration not stated)	2.8µM*	·	-7%	23	0%
C[n+]1ccccc1/C=N/O	-5%	·	-13%	25	6%
OC[C@@H]1O[C@H](O)[C@@H](Cl)[C@H](O)[C@@H]1O	·	6	·	·	·
O=C(/C(=C/c1ccccc1)c1ccccc1)N1CCCCC1	4%	7	0.71µM*	100	0%[38.3 µM]
SMILES	ALDH1A1 inh	IMPase cell inh	HPGD block	PNC assembly inh	IMPase Li inh
O=S1(=O)CC=C(CSC(=S)NC2CCS(=O)(=O)C2)C1 (configuration not stated)	19µM*	·	·	·	4%
CCCCC/C=C\C/C=C\CCCCCCCCCC(=O)NC(C)C(=O)O (configuration not stated)	1%	·	-5%	·	17%
Nc1cccc2nc3ccccc3cc12	?	-4	?	-113*	31%[38.3 µM]
COc1ccc(S(=O)(=O)N(CC(=O)Nc2cccnc2)c2ccccc2OC)cc1	10µM*	11	2.2µM*	-11	47%[38.3 µM]
COc1cccc(OC)c1C(=O)NC(=S)NNC(=O)[C@H]1C[C@@H]1c1ccccc1	3%	·	·	·	·
Cc1ncoc1C(=O)N1CCCC(C(=O)c2ccc(C(F)(F)F)cc2)C1 (configuration not stated)	16µM*	·	·	·	2%
CCN(CC)S(=O)(=O)c1ccc(OC)c(-n2cnnn2)c1	7.9µM*	·	·	·	4%
COc1ccccc1NC(=S)NC1CCCCCC1	-7%	-6	·	-22	·
Cc1ccc2c(c1C)NC(=O)CC2c1ccc(Cl)cc1Cl (configuration not stated)	·	-1	·	·	·
Cc1cccc(C)c1N(CC(=O)Nc1cccc(N(C)S(C)(=O)=O)c1)S(C)(=O)=O	22µM*	-7	-14%	31	1%[38.3 µM]
Cc1cc(C)n(-c2ccc(C(=O)NC3CCCCC3)cc2)n1	7%	·	·	·	?
COc1ccccc1-n1c(SCC(=O)NC2CCCC2)nc2cccnc21	-3%	1	14µM*	0	19%[38.3 µM]
CN(C)/C=C/C(=O)c1ccc(-n2cccc2)cc1	?	·	·	·	0%
O=c1c2ccccc2nc2n1CCCCN2	?	2	?	-13	-1%[38.3 µM]
CO[C@H]1COC(=O)[C@H]2CCCN2C(=O)C/C=C\[C@@H](C)[C@H](OC)COC(=O)[C@@H](OCc2ccccc2)/C=C\[C@@H]1C	-6%[13.5 µM]	·	·	·	·
CC(=O)Nc1ccc(C(=O)OCc2ccc(Cl)cc2)cc1	14%	-3	-11%	59	-14%[38.3 µM]
OC[C@H]1O[C@H](n2cnc3c(NC4CCCC4)nc(Cl)nc32)[C@@H](O)[C@@H]1O	-2%	-4	-20%	·	8%
COC(=O)c1nnc(C(=O)NCc2ccccc2)c2[nH]c3ccccc3c12	-1%	·	-20%	·	-5%
CC1(C)CC(=O)C(N=Nc2cc(C(F)(F)F)ccc2Cl)=C(O)C1	1.4µM*	·	·	·	2%
COc1ccc(Br)cc1C(=O)N/N=C/c1ccc2c(c1)n(C)c(=O)n2C	?	·	?	-82*	-23%
CC1(C)CC(NC(=O)c2coc(=O)c(Br)c2)CC(C)(C)N1	?	-5	-14%	-100*	-9%[38.3 µM]
COc1ccc(NC(=O)c2sc3nc(C)c(C(=O)Nc4ccc(C)cc4C)c(-c4cccs4)c3c2N)cc1	·	1	·	·	·
O=C1C2C3C=CC(CO)(O3)C2C(=O)N1c1ccccc1-c1ccccc1 (configuration not stated)	1.1µM*	15	7.9µM*	17	15%[38.3 µM]
Cc1cc(=O)[nH]c(SCC(=O)NCCC2=CCCCC2)n1	-1%	·	·	·	-2%
Cc1cccc(/C=C2/SC(=O)N(Cc3ccccc3)C2=O)n1	6.3µM*	6	-4%	31	40%[38.3 µM]
CNNC(=S)Nc1cccc(C(F)(F)F)c1	-1%	·	·	·	·
O=C(NCCc1ccccc1)c1ccccc1F	0%	·	·	·	9%
